GDH-TPI counter-1: GDH-TPI coupled enzyme inhibition counter-screen; GDH-TPI coupled enzyme counterscreen, NADH absorbance; inhibition, % at 4.8 µM; hit rate 1.2% among 360,000; AID 588335; in the data active = inhibition above about 30%;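 note: 0% = DMSO wells and 100% = wells lacking the enzyme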
RecA intein inh: inhibitors of M. tuberculosis RecA intein splicing. cell-free RecA intein splicing, fluorescence. inhibition, % (test concentration not listed). hit rate 0.75% among 290,000. AID 2221; in the data active = inhibition above about 30%;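 note: 0% = vehicle wells and 100% = reference inhibitor control wells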
FBA Mtb inh: inhibits M. tuberculosis FBA enzyme; P9WQA3; purified M. tuberculosis FBA, fluorescence read-out; inhibition, % at 1 µM; hit rate 2.3% among 360,000; AID 588726;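 note: 0% = vehicle and 100% = reference inhibitor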
Mtb betalactam: beta-lactam sensitization of Mtb H37Rv; M. tuberculosis H37Rv growth with meropenem, percent inhibition; inhibition, % at 25 µM; hit rate 0.27% among 330,000; AID 434955; call rule not given here;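 note: growth measured after seven days incubation then overnight dye step; 0% = bacteria only wells and 100% = bacteria with antibiotic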
Rv3671c protease: inhibitors of M. tuberculosis serine protease Rv3671c | P9WHR9 | hit rate 0.048% among 320,000 | inhibition, % at 5.96 µM; in the data active = inhibition above about 38%;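 note: extracellular domain of Rv3671c used as enzyme; 0% = enzyme with DMSO and 100% = no enzyme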
Target sequence (P9WHR9 whole entry, looked up, the tested form may be a part): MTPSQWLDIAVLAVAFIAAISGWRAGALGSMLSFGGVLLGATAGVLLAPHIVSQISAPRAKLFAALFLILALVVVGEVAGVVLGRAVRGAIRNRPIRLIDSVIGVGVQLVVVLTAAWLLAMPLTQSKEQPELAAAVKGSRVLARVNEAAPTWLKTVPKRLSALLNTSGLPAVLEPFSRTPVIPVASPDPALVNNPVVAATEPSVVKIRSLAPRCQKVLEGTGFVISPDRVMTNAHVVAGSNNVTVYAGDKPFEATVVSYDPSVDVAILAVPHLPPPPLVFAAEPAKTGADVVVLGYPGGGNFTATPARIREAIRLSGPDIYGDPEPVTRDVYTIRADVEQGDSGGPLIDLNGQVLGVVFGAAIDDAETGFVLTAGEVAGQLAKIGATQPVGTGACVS
Mtb UGM inh: Mtb UDP-galactopyranose mutase inhibition | P9WIQ1 | purified UGM, fluorescence polarization probe displacement | inhibition, % at 10 µM | hit rate 0.06% among 320,000; in the data active = inhibition above about 10%, passing the limit was not always enough
Mtb FBA inh conf: Mtb FBA inhibition, confirmed. shares compounds with FBA Mtb inh. purified M. tuberculosis FBA, fluorescence read-out. inhibition, % at 1 µM. hit rate 78% among 5,600. AID 651616;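 note: 0% = vehicle wells and 100% = reference inhibitor wells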
GDH-TPI counter-2: inhibits GDH-TPI coupling enzymes, flagging Mtb FBA hits | shares compounds with FBA Mtb inh | GDH-TPI coupled enzyme counterscreen, fluorescence | inhibition, % at 1 µM | hit rate 81% among 5,600; in the data active = inhibition above about 10%
Active calls of the source: *; i = inactive; / = no result shown; + = active, no number. An excerpt weighted towards active compounds, which were near 4% of everything screened. Cut-off read from the data, not from the text of the source, unless noted: active = inhibition above about 27%; inactive = the rest.

SMILES	GDH-TPI counter-1	RecA intein inh	FBA Mtb inh	Mtb betalactam	Rv3671c protease	Mtb UGM inh	Mtb FBA inh conf	GDH-TPI counter-2
CC1(C)C(c2ccco2)=[N+]([O-])C2(CCCCC2=O)N1O (centres undefined)	3.1	4.8	0.0	-9.5	0.7	-0.4	/	/
COc1ccc(CNC(=O)c2c(N)n(CCCN3CCOCC3)c3nc4ccccc4nc23)cc1	13.3	-149.4	55.1*	100.0	4.3	0.5	132.2*	107.2*
COc1ccc(CNC(=O)C2=CC(c3ccc(C)cc3)=NS(=O)(=O)N2C)cc1	17.7	5.8	-1.5	-5.5	-0.1	1.4	/	/
Cc1cccn2c(=O)c(C=Nc3ccccc3)c(NCCO)nc12	22.1	-12.2	38.6*	-8.2	1.2	2.2	7.0	-2.2
CCOC(=O)c1ccc2[nH]c(C)cc(=O)c2c1	13.5	0.0	36.3*	4.0	5.6	1.0	+	196.2*
Cc1c(Cc2ccccc2)c(=O)oc2c(C)c(OCc3nn[nH]n3)ccc12	18.2	/	65.9*	-7.8	-9.3	-1.9	+	+
COc1cccc(-c2cccc3c2NC(=O)C3(C)Cc2cccc(F)c2)c1 (centres undefined)	-7.5	/	-2.0	/	/	/	/	/
COC(=O)c1ccc(/C=N/NC(=O)c2cccc(F)c2)cc1	25.0	0.5	-0.4	80.0	1.9	-0.6	/	/
CCCCN(CC)CCNC(=O)c1cn(-c2ccc(Cl)cc2)c(=O)c2ccccc12	7.3	1.6	-0.6	4.3	2.6	-1.0	/	/
COc1ccc(/C=N/N2CCN(c3ccccc3OC)CC2)cc1OC	10.6	0.3	2.2	-7.6	5.0	-4.0	/	/
O=C(O)CN(c1ccccn1)S(=O)(=O)c1ccccc1	-0.4	-0.4	36.5*	-1.1	9.1	-0.8	93.7*	87.4*
Cc1ccc(NC2=C/C(=N/S(=O)(=O)c3cccs3)c3ccccc3C2=O)cc1C	1.6	8.5	1.6	3.2	-1.0	-0.3	/	/
COc1cccc(OC)c1-c1nnc(-c2cn(C)c3ccccc23)o1	-3.8	-1.7	80.2*	-3.3	7.8	3.0	+	177.9*
OCc1ccccc1-c1cnc2cccnn12	8.8	/	105.4*	/	/	/	113.3*	86.5*
Cc1cc(=O)oc2cc(OCC(=O)N3CCN(C(=O)C4COc5ccccc5O4)CC3)ccc12 (centres undefined)	15.5	-2.1	34.8*	1.0	8.1	-0.6	+	+
CC1Nc2ncnc(N3CCN(c4ccccc4)CC3)c2N(Cc2ccc(Cl)cc2)C1=O (centres undefined)	20.3	1.4	0.8	93.4	-1.4	-0.4	/	/
Cc1onc(-c2ccccc2Cl)c1C(=O)OCC(=O)N1CCCCC1	8.2	/	-0.9	-5.5	8.5	-0.1	/	/
Cc1cccc(NS(=O)(=O)Cc2ccccc2)n1	10.1	-0.3	65.8*	-5.1	-3.2	-0.5	65.8*	54.4*
COc1ccc2[nH]c(=O)c(CN(C)C(=O)c3cccs3)cc2c1	10.6	1.0	11.3	-0.9	-2.2	1.7	/	/
C/C(=N/Nc1ccc(C)cc1)C1(C)N(O)C(C)(C)C(c2ccco2)=[N+]1[O-] (centres undefined)	7.7	-1.2	33.3*	77.9	4.7	3.3	73.7*	57.9*
COc1cc(C2Nc3ccccc3C(=O)N2c2ccccc2OC)ccc1O (centres undefined)	1.0	-0.6	13.1	-8.1	-2.2	2.8	/	/
CCc1cc2c(=O)c(-c3cnn(-c4ccccc4)c3)c(C)oc2c(CN2CCCCC2)c1O	21.5	-0.8	41.2*	98.5	-7.8	-0.8	+	+
c1ccc(CCNc2ccnc3cc4ccccc4cc23)cc1	3.5	i	47.0*	/	/	/	-1.2	-1.0
COc1ccccc1C(O)c1ncc(-c2cccc3ccccc23)[nH]1 (centres undefined)	10.6	/	60.3*	/	/	/	+	+
O=C1c2ccccc2NC(c2ccccn2)N1c1ccccc1F (centres undefined)	3.4	-7.0	61.7*	-26.1	0.0	-0.1	+	199.0*
Cc1ccc(NC(=O)CCOc2ccccc2C)cc1F	-0.3	4.6	1.6	-5.2	-5.8	-0.7	/	/
Cc1ccc(S(=O)(=O)CC(CN2CCOCC2)N2CCOCC2)cc1 (centres undefined)	6.6	-6.7	-3.0	-4.5	2.2	0.8	/	/
